Where “and” joins values, the source holds several entries; their conditions need not be identical. Identical values can stand only once. Among all 5,500 compounds or so, about 2,000 (36%) were called active. Another 18% or so got no clear call; they are omitted. No stated cut-off is given here; in the data, active means normalized growth mostly below about 0.91 (no sharp cut-off); inconclusive means no clear call, values can overlap the other calls; inactive means mostly above about 0.92. Some of the results follow.
Assay: chemical genetic growth profiling, strain panel (AID 1159580);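 further: tested at 20 µM; growth read once vehicle control cultures reached saturation at 30 °C; 1 = growth at the plate median or of vehicle wells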
Settings: S. cerevisiae deletion strains, growth OD

Measured: normalized growth

CC(CCC(=O)O)[C@H]1CCC2C3CC[C@@H]4CCCC[C@]4(C)C3CC[C@@]21C (stereo partly drawn)
inactive: locus YAL013W, strain DEP1, stronger effect = lower value 0.995 | locus YAL021C, strain ccr4, stronger effect = lower value 1.01 | locus YAL026C, strain drs2, stronger effect = lower value 1.01 | locus YAL030W, strain snc1, stronger effect = lower value 1.01 | locus YBL061C, strain skt5, stronger effect = lower value 1.02 | locus YBR009C, strain hhf1, stronger effect = lower value 1.01 | locus YBR021W, strain FUR4, stronger effect = lower value 0.987 | locus YBR023C, strain chs3, stronger effect = lower value 1.03 | locus YBR171W, strain sec66, stronger effect = lower value 1.02 | locus YBR229C, strain ROT2, stronger effect = lower value 0.991 | locus YBR231C, strain swc5, stronger effect = lower value 1.03 | locus YBR279W, strain paf1, stronger effect = lower value 1.01 | locus YCL011C, strain gbp2, stronger effect = lower value 1.02 | locus YCL016C, strain dcc1, stronger effect = lower value 1.04 | locus YCL029C, strain bik1, stronger effect = lower value 0.98 | locus YCL061C, strain MRC1, stronger effect = lower value 1.02 | locus YCL069W, strain vba3, stronger effect = lower value 1.01 | locus YCR088W, strain abp1, stronger effect = lower value 1.01 | locus YDL005C, strain med2, stronger effect = lower value 0.999 | locus YDL035C, strain GPR1, stronger effect = lower value 0.982 | locus YDL040C, strain nat1, stronger effect = lower value 1.01 | locus YDL074C, strain BRE1, stronger effect = lower value 0.973 | locus YDL101C, strain DUN1, stronger effect = lower value 1.01 | locus YDL185W, strain tfp1, stronger effect = lower value 0.977 | locus YDL192W, strain arf1, stronger effect = lower value 0.98 | locus YDR001C, strain nth1, stronger effect = lower value 1.01 | locus YDR069C, strain doa4, stronger effect = lower value 0.994 | locus YDR101C, strain arx1, stronger effect = lower value 0.983 | locus YDR137W, strain rgp1, stronger effect = lower value 1.05 | locus YDR150W, strain NUM1, stronger effect = lower value 0.995 | locus YDR159W, strain sac3, stronger effect = lower value 0.998 | locus YDR162C, strain NBP2, stronger effect = lower value 1.04 | locus YDR195W, strain ref2 0.981 | locus YDR297W, strain sur2, stronger effect = lower value 1.01 | locus YDR318W, strain mcm21, stronger effect = lower value 0.988 | locus YDR334W, strain swr1, stronger effect = lower value 1 | locus YDR335W, strain msn5, stronger effect = lower value 1 | locus YDR388W, stronger effect = lower value 0.987 | locus YDR392W, strain spt3, stronger effect = lower value 0.943 | locus YDR502C, strain sam2, stronger effect = lower value 0.979 | locus YEL003W, strain gim4, stronger effect = lower value 1.01 | locus YEL037C, strain rad23, stronger effect = lower value 0.993 | locus YEL061C, strain CIN8 (second series), stronger effect = lower value 1.01 | locus YEL061C, strain CIN8, stronger effect = lower value 0.995 | locus YER015W, strain faa2, stronger effect = lower value 1 | locus YER016W, strain bim1, stronger effect = lower value 1.01 | locus YER110C, stronger effect = lower value 0.986 | locus YER111C, strain swi4, stronger effect = lower value 1.02 | locus YER155C, strain BEM2 (second series), stronger effect = lower value 1.03 | locus YER155C, strain BEM2, stronger effect = lower value 0.989 | locus YER167W, strain BCK2, stronger effect = lower value 0.98 | locus YFR010W, strain ubp6, stronger effect = lower value 0.997 | locus YGL078C, strain dbp3, stronger effect = lower value 0.989 | locus YGL086W, strain mad1, stronger effect = lower value 0.985 | locus YGL167C, strain pmr1, stronger effect = lower value 1.01 | locus YGL173C, strain kem1, stronger effect = lower value 1.01 | locus YGL227W, strain vid30, stronger effect = lower value 1.02 | locus YGL240W, strain doc1, stronger effect = lower value 1.03 | locus YGL248W, strain PDE1, stronger effect = lower value 1 | locus YGL253W, strain hxk2, stronger effect = lower value 1 | locus YGR078C, strain PAC10, stronger effect = lower value 1.02 | locus YGR135W, strain pre9, stronger effect = lower value 1.02 | locus YGR252W, strain gcn5, stronger effect = lower value 1.08 | locus YHR013C, strain ard1, stronger effect = lower value 1.02 | locus YHR027C, strain rpn1, stronger effect = lower value 0.995 | locus YHR030C, strain SLT2, stronger effect = lower value 0.997 and 0.97 | locus YHR079C, strain IRE1 (second series), stronger effect = lower value 0.981 | locus YHR079C, strain IRE1, stronger effect = lower value 0.973 | locus YHR094C, strain hxt1, stronger effect = lower value 0.985 | locus YHR129C, strain ARP1, stronger effect = lower value 0.995 | locus YHR142W, strain chs7, stronger effect = lower value 1 | locus YHR200W, strain rpn10, stronger effect = lower value 0.995 | locus YIL066C, strain RNR3, stronger effect = lower value 0.992 | locus YIL073C, strain SPO22, stronger effect = lower value 1.02 | locus YIL125W, strain kgd1, stronger effect = lower value 0.988 | locus YIR030C, strain dcg1, stronger effect = lower value 0.985 | locus YJL092W, strain hpr5, stronger effect = lower value 1.01 | locus YJL095W, strain BCK1 (second series), stronger effect = lower value 1 | locus YJL095W, strain BCK1, stronger effect = lower value 1.02 and 0.968 | locus YJL115W, strain asf1, stronger effect = lower value 1.01 | locus YJL129C, strain trk1, stronger effect = lower value 1.03 | locus YJL134W, strain LCB3, stronger effect = lower value 0.996 | locus YJL154C, strain vps35, stronger effect = lower value 1.01 | locus YJL164C, strain tpk1, stronger effect = lower value 1.02 | locus YJL166W, strain qcr8, stronger effect = lower value 1.01 | locus YJL168C, strain set2, stronger effect = lower value 0.983 | locus YJL187C, strain SWE1 (second series), stronger effect = lower value 1.01 | locus YJL187C, strain SWE1, stronger effect = lower value 1.01

From PubChem BioAssay AID1159580 (chemical genetic matrix, 2015)
